Measurements published in PubChem BioAssay AID1347048 (National Center for Advancing Translational Sciences (NCATS), 2019).
In all, about 76,000 compounds went through this assay and about 1,200 (1.6%) were called active. Another 4% or so got no clear call; they are omitted. The call rests on the fitted dose curve. Only a selection was taken, and actives are over-represented in it overall.

Each compound was assayed against Atrial natriuretic peptide receptor 1 (Homo sapiens) (UniProt P16066) (assay: Natriuretic polypeptide receptor (hNpr1) antagonism - Primary qHTS). Settings: HEK293 hNpr1 GloSensor cGMP, ANP-stimulated luminescence; series mostly up to 70.6 µM; activity change, negative = inhibition: at the top concentration.
Chain of Atrial natriuretic peptide receptor 1 (Homo sapiens) (P16066 whole entry, looked up): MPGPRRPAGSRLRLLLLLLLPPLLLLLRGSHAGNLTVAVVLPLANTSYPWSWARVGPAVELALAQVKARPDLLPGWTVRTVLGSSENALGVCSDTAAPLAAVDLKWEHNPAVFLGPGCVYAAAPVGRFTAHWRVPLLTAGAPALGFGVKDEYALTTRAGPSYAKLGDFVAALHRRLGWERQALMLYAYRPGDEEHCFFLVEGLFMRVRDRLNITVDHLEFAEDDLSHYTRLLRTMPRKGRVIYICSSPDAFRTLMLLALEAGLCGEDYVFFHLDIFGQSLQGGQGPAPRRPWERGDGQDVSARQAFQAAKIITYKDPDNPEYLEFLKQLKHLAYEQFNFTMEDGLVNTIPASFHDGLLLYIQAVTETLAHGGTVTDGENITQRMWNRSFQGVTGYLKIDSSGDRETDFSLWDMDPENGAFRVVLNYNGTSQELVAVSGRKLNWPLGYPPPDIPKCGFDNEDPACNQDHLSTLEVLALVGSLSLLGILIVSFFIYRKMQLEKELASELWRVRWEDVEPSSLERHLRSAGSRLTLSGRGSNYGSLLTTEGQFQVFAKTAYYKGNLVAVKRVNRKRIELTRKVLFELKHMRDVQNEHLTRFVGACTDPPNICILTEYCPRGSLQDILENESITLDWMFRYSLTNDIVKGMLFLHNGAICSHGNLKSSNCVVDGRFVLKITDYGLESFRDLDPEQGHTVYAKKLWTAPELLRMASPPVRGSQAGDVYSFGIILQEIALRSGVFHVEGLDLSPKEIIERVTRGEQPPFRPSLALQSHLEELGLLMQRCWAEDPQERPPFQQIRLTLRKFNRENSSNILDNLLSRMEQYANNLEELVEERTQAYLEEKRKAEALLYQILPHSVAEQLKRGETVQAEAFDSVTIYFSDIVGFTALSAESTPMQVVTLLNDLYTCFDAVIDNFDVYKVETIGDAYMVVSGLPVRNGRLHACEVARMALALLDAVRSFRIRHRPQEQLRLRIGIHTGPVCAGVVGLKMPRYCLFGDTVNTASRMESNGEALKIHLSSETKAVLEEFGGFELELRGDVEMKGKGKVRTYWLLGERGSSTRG
Excerpt: Pruritus or itch, is an irritating skin sensation that creates a need to scratch, and ranges from mildly unpleasant and passing to acute and persistent sensations. […] Conventional treatments include topical anti-inflammatory agents, anti-histamines, and emollients, which are aimed at managing the itchy sensation and not the underlying disease. The treatment of pruritus remains a diagnostic and therapeutic challenge. Neurotransmission in the spinal cord from primary pruriceptors to second order neurons is a necessary step that eventually results in the sensation of itch. At this synapse, primary pruriceptors use the neuropeptide natriuretic polypeptide B (NppB) to activate its cognate receptor Natriuretic polypeptide receptor 1 (Npr1) on second order neurons. Inhibition of this step is a new potential strategy to inhibit acute and chronic itch. In order to identify small molecular compounds that can inhibit the Npr1 receptor we developed a high-throughput assay to probe inhibition of the receptor guanylate cyclase Npr1. The assay was designed taking advantage of Promega's GloSensor[TM] technology (Fan, F. et al. 2008). It involves the expression of a cyclic guanosine monophosphate (cGMP) biosensor, comprised of a firefly luciferase variant that was coupled to the cGMP binding domain of human phosphodiesterase 5A, and loading of cells with a cell-permeable luciferase substrate to monitor cGMP production by Npr1 in real time in live cells. In detail, we generated human embryonic kidney 293 cells stably expressing the human Npr1 and the cGMP GloSensor[TM] pGS-40F. Stimulating these cells with the Npr1 agonists human NppA or NppB, luciferase-induced light production could be detected in a dose-dependent manner. We also generated HEK293 cells stably expressing human Npr2 and pGS-40F and cells only expressing pGS-40F to conduct secondary counter screens. In these cells, NppC or sodium nitroprusside were used to stimulate Npr2 or soluble guanylate cyclase which is endogenously expressed in HEK293 cells, respectively. REFERENCE F. Fan, B. F. Binkowski, B. L. Butler, P. F. Stecha, M. K. Lewis, K. V. Wood, Novel genetically encoded biosensors using firefly luciferase. ACS Chem. Biol., 2008, 3: 346-351 .
PROTOCOL TABLES (as described by Inglese J, Shamu CE and Guy RK. 2007) SEQUENCE No. (e.g., 1, 2, 3, etc.); […] (e.g., Cells, Incubation, Reagent, etc.); VALUE and DESCRIPTION. GLOSENSOR PROTOCOL 1. Cells. Seed 1500 HEK293 cGMP-sensor cells expressing hNpr1 per well in 4uL into Greiner 1536-well white/solid bottom high base, tissue culture-treated plates. 2. Incubation. Incubate plated cells at 37C in 5% CO2, 95% RH overnight. 3. Reagent. Add 1uL per well GloSensor reagent from Promega (2% final concentration) or CO2 independent media vehicle control to respective columns of Greiner 1536-well plates. 4. Incubation. Incubate plated cells at room temperature for 2 h, protect from light. 5. Compounds. Library compounds and A-71915 control added at 23 nL per well, transferred by Pin Tool. 6. Incubation. Incubate plated cells for 30 min. at room temperature, protect from light. 7. Detector. GloSensor baseline pre-read luminescence measured using CCD-based camera (Viewlux). 8. Compound. Add 1uL of hNppA peptide to 0.1 nM final concentration to stimulate hNpr1 or CO2 independent media as vehicle control. 9. Incubation. Incubate treated cells at room temperature for 20 min., protect from light. 10. Detector. GloSensor post-hNppA luminescence measured using CCD-based camera (Viewlux). NOTES (numbers refer to Sequence numbers above) 1. HEK293 cells expressing hNpr1 and GIP/pGS-40F grown to 85-95% confluence (48-72 h) in T175 culture flasks (CO2 independent media supplemented with 10% FBS, 1% Pen/Strep antibiotics and 1 ug/mL puromycin). Trypsinize and harvest cells from T175 culture flasks and filter through 40 um cell strainer. Cells counted with Invitrogen Countess (30,000,000 - 50,000,000 cells/flask). […]
Further: nearly all actives have a fitted effect of over 60% in size.
On the % scale 0 is the no-effect control and ±100 the full control effect; potency means the concentration at half of the fitted maximal effect.

Row | SMILES | Potency | activity change, negative = inhibition
1 | COc1cc2c(cc1OCc1ccncc1)NC(=O)C21CCN(c2ncc(F)cn2)CC1 | 20 µM (active) | –
2 | O=C(NCc1ccccc1)[C@H]1CN2CCC1C[C@@H]2Cn1cc(-c2ccc(F)cc2)nn1 (stereo not given in full) | – | -8.5% (inactive)
3 | COc1cc2c(cc1OCc1ccncc1)NC(=O)C21CCN(c2ncccn2)CC1 | – | 0.378% (inactive)
4 | CCCS(=O)(=O)NC[C@H]1C[C@@H]2CCN1C[C@@H]2c1cc(-c2ccccc2)nc(C)n1 | – | 1.77% (inactive)
5 | COc1ccc(C(=O)N2[C@H]3CC[C@@H]2c2cnc(-c4ccccc4)nc2C3)c(OC)c1 | – | -30.3% [at 46.3 µM] (inactive)
6 | COc1cc2c(cc1Oc1ccccc1)NC(=O)C21CCN(c2ccnc(C)n2)CC1 | – | -18.9% (inactive)
7 | CCC(CC)c1cc([C@H]2CN3CC[C@H]2C[C@@H]3CNS(=O)(=O)c2ccccc2C#N)nc(-c2ccncc2)n1 | – | -24.1% [at 46.3 µM] (inactive)
8 | COc1cc2c(cc1OCc1ccccc1)NC(=O)C21CCN(C(=O)C(C)C)CC1 | – | -9.19% (inactive)
9 | CN(Cc1ccccc1)C[C@H]1CN2CC[C@H]1C[C@@H]2CNC(=O)Nc1cccc(C#N)c1 | – | 4.8% (inactive)
10 | COc1cc2c(cc1OCc1ccccc1)NC(=O)C21CCN(CCC(C)C)CC1 | – | -15.2% (inactive)
11 | COc1cc2c(cc1OCc1ccncc1)NC(=O)C21CCN(Cc2ccccn2)CC1 | – | -3.28% (inactive)
12 | COc1cc2c(cc1Oc1cccc(N(C)C)c1)NC(=O)C21CCN(Cc2ccccn2)CC1 | 10 µM (active) | –
13 | Cc1nc(-c2ccccc2)cc([C@H]2CN3CC[C@H]2C[C@@H]3CNC2CCOCC2)n1 | – | 3.49% (inactive)
14 | Cc1nc(-c2ccccc2)cc([C@H]2CN3CC[C@H]2C[C@@H]3CNC2CCN(C)CC2)n1 | – | -2.27% (inactive)
15 | CCC(CC)c1cc([C@H]2CN3CC[C@H]2C[C@@H]3CNC(=O)NCc2ccccc2)nc(-c2ccncc2)n1 | 11.2 µM (active) | –
